Reference: PubChem BioAssay AID641 (Vanderbilt High Throughput Screening Facility, 2007)
Screen size: about 58,000 compounds; about 3,400 (5.9%) were called active.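 The calls were made as follows: active = luminescence count or its row- and column-corrected plate score outside the 99.7% band of the plate's sample wells, on either side; inactive = the rest.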 The list comes from a sample in which actives are over-represented; it also holds similar structures and randomly drawn compounds.

Target: D(1A) dopamine receptor (Homo sapiens) (UniProt P21728)
Assay: D1 CRE-luciferase signal change, two-sided – cell-based, HEK293 D1, dopamine EC30, D1 allosteric modulator project, primary screen (AID 641)
Details: dopamine EC30 potentiation, at 10 µM, actives deviate in either direction

Chain of D(1A) dopamine receptor (Homo sapiens) (P21728 whole entry, looked up): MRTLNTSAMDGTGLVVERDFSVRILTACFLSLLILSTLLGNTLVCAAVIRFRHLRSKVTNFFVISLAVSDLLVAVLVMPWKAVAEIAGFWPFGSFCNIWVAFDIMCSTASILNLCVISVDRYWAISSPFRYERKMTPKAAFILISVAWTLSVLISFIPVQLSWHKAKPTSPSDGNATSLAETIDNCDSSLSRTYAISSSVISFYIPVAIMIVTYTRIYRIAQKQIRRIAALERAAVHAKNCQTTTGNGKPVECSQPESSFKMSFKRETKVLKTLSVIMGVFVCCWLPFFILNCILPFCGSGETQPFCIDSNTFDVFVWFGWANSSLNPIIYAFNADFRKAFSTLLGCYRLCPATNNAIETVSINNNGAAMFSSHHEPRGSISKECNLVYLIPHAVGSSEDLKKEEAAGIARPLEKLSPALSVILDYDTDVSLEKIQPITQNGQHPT

B-score, active:
CCn1nc(C(=O)OCC(=O)N2c3ccccc3CC2C)c2ccccc2c1=O (centres undefined) 4.38, COc1ncnc2c1N=C1CC(C)(C)CC(N)=C1S2 3.41, CCn1c(=N)c(S(=O)(=O)c2ccc(F)cc2)cc2c(=O)n3ccccc3nc21 4.93, CCc1ccc2oc(=O)cc(CN3CCCCC3C)c2c1 (centres undefined) 3.81, COc1ccc(-c2nc(-c3ccccc3)no2)c(OC)c1 -4.54, CCOc1cccc(-n2nnnc2-c2ccc(OC)cc2)c1 4.33, CC(c1cccnc1)N(CCN(C)C)C(=O)Nc1ccc(Cl)c(Cl)c1 (centres undefined) -1.22, O/N=C(\c1ccc2c(c1)OCCO2)C1CCCCC1 8.96, CCSc1ncnc2c(C#N)c3n(c12)CCCCC3 13.8, Cc1cc(C)nc(-n2nc(C)cc2NC(=O)c2ccc(Br)o2)n1 6.02, c1ccc(-c2noc(-c3cccs3)n2)nc1 -6.15, CCc1ccc2oc(-c3ccc(N)cc3)nc2c1 -5.51, Cc1ccc(S(=O)(=O)c2c(N)n(C)c3nc4ccccc4nc23)cc1 8.84, CC1Oc2ccccc2N(Cc2cccnc2)C1=O (centres undefined) 6.15, COc1ccc(C2N=C(N)N=C(N)N2c2ccccc2)cc1OC (centres undefined) -3.55, Cc1ccc(C2CC(c3cccc(Br)c3)n3nc(N)nc3N2)cc1 (centres undefined) 9.49, Cc1ccc(C(c2nnnn2C(C)(C)C)N2CCc3ccccc3C2)cc1 (centres undefined) -2.5, FC(F)(F)c1cc(-c2ccco2)nc(N2CCOCC2)n1 17, COc1ccc(-n2ncc3c(N4CCc5ccccc54)ncnc32)cc1 -3.03, COc1ccc(CCNc2ncnc3nc[nH]c23)cc1OC 12.7

B-score, inactive:
Cc1nnc(SCC(=O)NCCOc2ccc(Cl)cc2)n1-c1ccccc1 0.122, CCOCC(=O)NCc1ccc2c(c1)cc(C)n2C 0.132, COc1ccc(-n2ncc3c(N4CCCc5ccccc54)ncnc32)cc1 0.526, CCOC(=O)c1[nH]c2ccc(OC)cc2c1NC(=O)N1CCOCC1 1.26, COc1cc(NS(=O)(=O)c2ccccc2)ccc1-n1nc(C)cc1C -0.763, Cn1c(C(=O)NCCCN2CCCCC2)cc2sccc21 -0.452, c1ccc(Nc2nc(-c3ccncc3)cs2)nc1 -2.02, CC(C)CNS(=O)(=O)c1ccc(OCC(=O)Nc2ccc3c(c2)OCO3)c(Cl)c1 0.525, O=C(O)C1CCCN(S(=O)(=O)c2cccc3cccnc23)C1 (centres undefined) 0.0158, Cc1nc2c(-c3ccc(F)cc3)c(C)nn2c(C)c1CCC(=O)N1CCN(c2ccccn2)CC1 -0.178, CCn1c(SCCC(C)C)nnc1-c1c[nH]c2ccccc12 -1.04, Cc1cc2cc(CNC(=O)c3ccc(S(=O)(=O)N4CCOCC4)cc3)ccc2[nH]1 0.133, CCCC(=O)N=c1sc2cccc(F)c2n1C 0.69, CC(=O)Nc1ccc(N2CCOCC2)c(C(=O)Nc2cccc(C)c2)c1 -0.395, CC(=O)c1cccc(NC(=O)c2ccncc2)c1 -0.215, Cc1cc(=O)oc(C)c1C(=O)Nc1cnc2ccccc2c1 -0.206, CC(NC(=O)CN1CCN(Cc2ccc(Cl)cc2)C1=O)c1ccc2c(c1)OCCO2 (centres undefined) -0.383, O=C(C1CCN(S(=O)(=O)c2cccs2)CC1)N1CCCCCC1 -0.0225, COc1ccc(-c2noc(-c3cccc(OC)c3OC)n2)cc1OC -0.715, O=C(CN1CCOCC1)Nc1c(-c2ccccc2)c2cc(Br)ccc2[nH]c1=O 2.41, Cc1cc2c(cc1C)NC(c1ccccn1)C1=C(CC(C)(C)CC1=O)N2 (centres undefined) -0.653, O=C(CSc1nc(-c2ccco2)cc(C(F)(F)F)n1)N1CCc2ccccc2C1 0.312, CCOc1ccc(C(=O)Nc2cc(OC)ccc2OC)cc1 0.0877, COc1ccc(CCN2CNc3c(c(=O)n(C)c(=O)n3C)C2)cc1OC -0.27, CCCCn1c(CN2CCN(CCO)CC2)nc2ccccc21 1.03, O=C(Cn1cnc2c(nnn2-c2ccccc2)c1=O)N1CCC(Cc2ccccc2)CC1 -0.43, O=C1c2oc3ccc(Br)cc3c(=O)c2C(c2cccc(F)c2)N1CCO (centres undefined) -0.882, O=C(O)CCCC(=O)Nc1ccccc1-n1ccnc1 -0.0259, O=C(NCc1ccco1)c1nc(-c2ccccc2)n(-c2ccccc2)n1 -1.33, N#Cc1nc(-c2ccc(OCc3ccccc3)cc2)oc1NCCCN1CCOCC1 -0.727, CC1C(c2ccccc2)=[N+]([O-])C2(CCCC2)N1O (centres undefined) 0.0193, COc1ccc(CCNC(=O)c2cc(-c3ccc4c(c3)OCO4)on2)cc1OC 0.448, O=C1CCCN1CCCNc1ncnc2c1[nH]c1ccccc12 -0.02, COc1ccc(S(=O)(=O)N2CCN(c3ncnc4c(-c5ccccc5)nsc34)CC2)cc1 -0.0486, COc1ccc(C2=CC(c3cccc(OC)c3)n3nnnc3N2)cc1 (centres undefined) 1.89, CCOC(=O)N1CCC(NC(=O)COc2cc(=O)n(C)c3ccccc23)CC1 0.112, CSc1nnc(CNC(=O)c2ccccc2)n1-c1ccc(F)cc1 -0.759, COC(=O)C(C)Sc1nc2c(c(=O)n(C)c(=O)n2C)n1Cc1cccc(C)c1 (centres undefined) 0.892, Cc1nn(-c2ccccc2)c(CC(C)(C)C(=O)O)c1C(=O)O 0.0788, COc1ccc(CNC(=O)c2cc3c(=O)n4ccccc4nc3n(CC3CCCO3)c2=N)cc1 (centres undefined) -0.73, O=C(c1cc(-c2cccc(O)c2)on1)N1CCc2ccccc2C1 -0.88, Cc1sc2c(c1C)c(=O)n(-c1ccccc1)c1nncn21 0.694, CCN(CC)C(=O)C1CCC(C)(C(=O)O)C1(C)C (centres undefined) -0.39, O=C(Nc1ccc2c(c1)OCCO2)c1ccncc1 -1.34, CN=C1SC(C(=O)O)CC(=O)N1C (centres undefined) -0.346, CCOc1cccc(NC(=O)CC#N)c1 -0.00988, Cc1ccc(C)n1C(Cc1ccccc1)C(=O)O (centres undefined) 1.32, Cc1cc(Nc2ccc(Br)cc2F)n2ncnc2n1 -0.165, Cc1ccc(OCc2nc(C#N)c(N3CCCC3)o2)cc1 2.17, CCOC(=O)c1c(NC(=O)CSc2nnc(C)c(=O)[nH]2)sc2c1CCC2 1.36, CN(C)CCCNc1c2c(c(C#N)c3nc4ccccc4n13)CCC2 0.142, CC1=C2C(=O)OC(c3ccoc3)C2(C)CCC1 (centres undefined) -0.874, O=C(CSC1=NCCS1)Nc1nc(-c2ccccc2)cs1 2.09, CCSC1=C(C#N)C(=O)n2c1cc1c2CCCC1 -0.914, O=c1/c(=C/c2ccc(CNS(=O)(=O)c3ccccc3)o2)sc2n1CCN=2 -0.139, O=C(COc1ccc2c3c(c(=O)oc2c1)CCC3)NC1CCCCC1 -1.02, CC/C(=N\O)C(C)(C)/[N+]([O-])=C/c1ccc(Br)cc1 0.458, CC1OC2C(OC1C)N(S(C)(=O)=O)CCN2S(C)(=O)=O (centres undefined) -0.145, COc1ccc(-n2nnc3c(=O)n(CC(=O)OCc4ccccc4)cnc32)cc1 -0.218, c1csc(-c2nc(-c3ccncc3)no2)c1 2.02, O=C(Nc1nnc(-c2ccc(Cl)cc2)o1)c1ccccc1Br -0.685, COc1ccc(OC)c(Nc2nc(-c3ccc(O)c(O)c3)cs2)c1 -0.798, Cc1ccc2nc3n(c(=O)c2c1)CCC3 -0.684, c1ccc(-n2ncc3c2ncn2c(CSc4nc5ccccc5s4)nnc32)cc1 -0.538, COc1cccc(NC(=O)C2CCCN2C(=O)OCc2ccccc2)c1 (centres undefined) 0.12, COCCn1nnnc1C(c1cc2ccc(OC)cc2[nH]c1=O)N1CCc2ccccc2C1 (centres undefined) -0.278, c1ccc(-c2cc(-c3nnc4sc(-c5ccccn5)nn34)[nH]n2)cc1 -0.359, COc1ccc(C(=O)Cn2nnc(-c3ccc(N4CCOCC4)cc3)n2)cc1OC 0.758, CCCCn1c(SCC(=O)NCCc2ccc(OC)c(OC)c2)nc2c1c(=O)n(C)c(=O)n2C 0.0783, Cc1ccccc1NC(=O)c1cnn(-c2ccccc2)c1NC(=O)c1ccco1 -0.921, Cc1cccc(Cn2c(SCCO)nc3c2c(=O)n(C)c(=O)n3C)c1 0.248, Cc1ccc(OCCCC(=O)N2CCOCC2)c(C)c1 -1.03, Cc1nc2sc(C(c3ccco3)N3CCOCC3)c(O)n2n1 (centres undefined) 0.108, CCC(=O)N1CCc2cc(S(=O)(=O)NC(C(=O)N3CCc4ccccc4C3)C(C)C)ccc21 (centres undefined) 1.68, COc1cc(N=Cc2c(O)[nH]c3ccccc23)cc(OC)c1OC -1.15, Cn1nnnc1SCc1cc(=O)[nH]c2ccccc12 0.325, COc1ccccc1Nc1nc(N)nc(CN(C)C2CCCCC2)n1 -0.094, O=C(COC(=O)c1ccc(Oc2ccccc2)cc1)Nc1nnc(-c2ccccc2)o1 -1.16, CC1(C)CC(=O)C=C(NCc2ccncc2)C1 0.0608
